In PubChem BioAssay (NCI) one finds growth data, which are given here for 13 compounds.

About 83,000 compounds went through this panel and 20% of them were active in at least one assay; those are over-represented in the sample as a whole.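 Single-dose data. Exposure time 48 hours. Values below 10 considered active.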 A number with no mark means an inactive call. The source made the active and inactive calls.

Some test systems named below: NCI-H23 lung; NCI-H226 lung; NCI-H322M lung; HOP-62 NSCLC; NCI-H460 lung; HOP-92 NSCLC; NCI-H522 lung; A549/ATCC NSCLC; 786-0 renal; COLO 205 colon.
What all share (experiment): NCI-60 one-dose screen, 48 h (100 = growth as untreated, 0 = no growth, -100 = all killed)
Holding throughout (details): 10 µM unless noted

With `Fc1ccc2nc(-c3cc(-c4ccc5c(c4)OCO5)n[nH]3)[nH]c2c1`, the growth with NCI-H23 lung is 64%; in the experiment with NCI-H226 lung, 66.1%; in the experiment on NCI-H322M lung, 64.9%; with HOP-62 NSCLC, 75.5%; with NCI-H460 lung, 40.9%; in the experiment with HOP-92 NSCLC it was 64.9%. Moreover, the growth in the experiment with NCI-H522 lung was 33.7%; in the experiment on A549/ATCC NSCLC, 60.1%; in the experiment on 786-0 renal, 56.8%; with COLO 205 colon, 84.7%.
For `Nc1nc2c(c(=O)[nH]1)C(c1ccc3c(c1)OCO3)C=C(C(=O)O)N2` (stereo not given), the growth in the experiment on NCI-H23 lung was 109%; in the experiment with NCI-H226 lung, 115%; in the experiment with NCI-H322M lung, 114%; with HOP-62 NSCLC it was 115%; with NCI-H460 lung, 110%; with HOP-92 NSCLC it was 117%. Moreover, the growth was 106% with NCI-H522 lung, 99.2% in the experiment with A549/ATCC NSCLC, 98.3% in the experiment with 786-0 renal and 119% in the experiment with COLO 205 colon.
Turning to `NC1=NN(c2ccccc2)C(=O)/C1=C/c1ccc(Cl)cc1`, the growth in the experiment on NCI-H23 lung is 98%; in the experiment on NCI-H226 lung, 99.2%; in the experiment on NCI-H322M lung, 97.8%; with HOP-62 NSCLC, 95.3%; in the experiment with NCI-H460 lung, 99.1%; in the experiment on HOP-92 NSCLC, 91.6%. Besides, the growth was 90.6% with NCI-H522 lung, 98.5% in the experiment with A549/ATCC NSCLC, 94.4% in the experiment with 786-0 renal and 95.7% in the experiment on COLO 205 colon.
Turning to `N#C/C(=C\c1ccc(-c2cccc(C(F)(F)F)c2)o1)c1nc(-c2ccco2)cs1`, the growth with NCI-H23 lung is 91.8%; in the experiment on NCI-H226 lung, 84.1%; in the experiment with NCI-H322M lung, 89.2%; in the experiment with HOP-62 NSCLC, 105%; in the experiment on NCI-H460 lung, 94.4%; with HOP-92 NSCLC, 86.9%. Besides, the growth was 90% in the experiment with NCI-H522 lung, 104% in the experiment with A549/ATCC NSCLC, 102% in the experiment on 786-0 renal and 118% in the experiment with COLO 205 colon.
Regarding `COc1ccc2c(c1)C/C(=C\c1cc(-c3cc(OC)c(OC)c(OC)c3)n[nH]1)C2=O`, the growth in the experiment on NCI-H23 lung was 90.2%; with NCI-H226 lung it was 82.3%; in the experiment on NCI-H322M lung it was 93.9%; with HOP-62 NSCLC it was 103%; in the experiment with NCI-H460 lung it was 106%; with HOP-92 NSCLC, 79.1%. Besides, the growth in the experiment on NCI-H522 lung was 60.6%; in the experiment on A549/ATCC NSCLC, 92.9%; in the experiment on 786-0 renal, 95.9%; in the experiment on COLO 205 colon, 109%.
Regarding `COc1cc(/C=C/c2cc(/C=C/c3ccc(O)c(OC)c3)n(-c3ccc(Cl)cc3)c(=O)n2)ccc1O`, the growth with NCI-H23 lung was 93.7%; in the experiment on NCI-H226 lung, 91.3%; in the experiment on NCI-H322M lung, 82%; in the experiment on HOP-62 NSCLC, 90.1%; in the experiment with NCI-H460 lung, 92.3%; in the experiment with HOP-92 NSCLC, 88.6%. Also, the growth in the experiment on NCI-H522 lung was 91.3%; in the experiment with A549/ATCC NSCLC, 98.1%; in the experiment on 786-0 renal, 92.6%; in the experiment with COLO 205 colon it was 91.3%.
With `O=[N+]([O-])c1ccc(N/N=C(\C(=N/Nc2ccc([N+](=O)[O-])cc2[N+](=O)[O-])c2ccccc2)c2ccccc2)c([N+](=O)[O-])c1`, the growth with NCI-H23 lung is 104%; with NCI-H226 lung, 93.5%; in the experiment on NCI-H322M lung, 85.6%; with HOP-62 NSCLC, 89.5%; with NCI-H460 lung, 52.1%; in the experiment with HOP-92 NSCLC, 92.4%. Moreover, the growth in the experiment with NCI-H522 lung was 83.4%; in the experiment with A549/ATCC NSCLC it was 51.4%; with 786-0 renal, 90.5%; in the experiment on COLO 205 colon, 43.8%.
Take `O=C(NC(Cc1cn(Cc2ccccc2)cn1)C(=O)O)OCC1c2ccccc2-c2ccccc21` (stereo not given): the growth in the experiment with NCI-H23 lung is 98.7%; in the experiment on NCI-H226 lung, 102%; with NCI-H322M lung, 106%; in the experiment with HOP-62 NSCLC, 101%; in the experiment on NCI-H460 lung, 115%; in the experiment on HOP-92 NSCLC, 107%. Further, the growth is 84.2% in the experiment with NCI-H522 lung, 104% in the experiment with A549/ATCC NSCLC, 102% in the experiment with 786-0 renal and 110% in the experiment on COLO 205 colon.
As to `O=C(N/N=C\c1c(O)ccc2ccccc12)C1CC1`, the growth with NCI-H23 lung is 36.4%; with NCI-H226 lung, 79.6%; in the experiment on NCI-H322M lung it was 33.7%; with HOP-62 NSCLC, 55.8%; in the experiment on NCI-H460 lung it was 32.9%; with HOP-92 NSCLC it was 43.1%. The growth in the experiment on NCI-H522 lung is 11.6%; in the experiment on A549/ATCC NSCLC it was 58.4%; in the experiment on 786-0 renal it was 49.6%; in the experiment with COLO 205 colon, 96.3%.
On to `N#CC1C(=N)Cc2ccccc2-c2ccccc21` (stereo not given), for which the growth with NCI-H23 lung was 57.1%; in the experiment on NCI-H226 lung, 77.8%; in the experiment with NCI-H322M lung, 78.5%; in the experiment on HOP-62 NSCLC, 57.6%; with NCI-H460 lung, 27%; in the experiment on HOP-92 NSCLC, 49.6%. The growth was 8.86% (active) with NCI-H522 lung, 42.1% with A549/ATCC NSCLC, 65.6% with 786-0 renal and 51.4% in the experiment with COLO 205 colon.
On to `N#CCCCCCn1c2ccccc2c2c3c(c4c5ccccc5n(CCCCCC#N)c4c21)C(=O)N(O)C3=O`, for which the growth in the experiment on NCI-H23 lung was 72.5%; in the experiment with NCI-H226 lung, 79.1%; in the experiment on NCI-H322M lung, 81.5%; in the experiment with HOP-62 NSCLC it was 37.1%; with NCI-H460 lung, 87.7%; in the experiment on HOP-92 NSCLC, 87.4%. For the same compound, the growth in the experiment with NCI-H522 lung is 53.7%; in the experiment with A549/ATCC NSCLC, 94.5%; in the experiment with 786-0 renal it was 92.1%; in the experiment on COLO 205 colon, 84.6%.
Regarding `COC(=O)[C@]12CC[C@@H](C)[C@H](C)[C@@H]1C1=CC[C@@H]3[C@@](C)(CC#N)C4=C(C[C@@]3(C)[C@]1(C)CC2)OC[C@]4(C)C=O`, the growth is -10.1% (active) with NCI-H23 lung; -37% (active) with NCI-H226 lung; 10.4% with NCI-H322M lung; -23.6% (active) in the experiment with HOP-62 NSCLC; -57.1% (active) in the experiment with NCI-H460 lung; 2.68% (active) with HOP-92 NSCLC. For the same compound, the growth in the experiment on NCI-H522 lung is -6.43% (active); in the experiment with A549/ATCC NSCLC, -73.6% (active); with 786-0 renal it was -19.3% (active); in the experiment with COLO 205 colon, -94% (active).
Take `CC(=O)O[C@H]1CC[C@@]2(C)C(=CC[C@@H]3[C@@H]2CC[C@]2(C)C(=O)N(O)C(=O)C[C@@H]32)C1`: the growth in the experiment on NCI-H23 lung is 68%; with NCI-H226 lung, 107%; with NCI-H322M lung, 91.9%; in the experiment on HOP-62 NSCLC it was 68.5%; with NCI-H460 lung, 60.8%; in the experiment with HOP-92 NSCLC, 93%. The growth is 75.5% with NCI-H522 lung, 86.9% in the experiment on A549/ATCC NSCLC, 81.1% in the experiment on 786-0 renal and 112% with COLO 205 colon.
